# Assay results as given in PubChem BioAssay AID1159580 (chemical genetic matrix, 2015).
# The whole screen tested about 5,500 compounds, of which about 2,000 (36%) were called active. Another 18% or so got no clear call; they are omitted. This is one part of the list. A number with no mark means an inactive call. No stated cut-off is given here; in the data, active means normalized growth mostly below about 0.91 (no sharp cut-off); inconclusive means no clear call, values can overlap the other calls; inactive means mostly above about 0.92.
# Experiment: chemical genetic growth profiling, strain panel (AID 1159580);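 further: tested at 20 µM; growth read once vehicle control cultures reached saturation at 30 °C; 1 = growth at the plate median or of vehicle wells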
# Conditions: growth OD
smiles,measurement,setting,value
O=c1c(-c2cc(O)c(O)c(O)c2)coc2cc(O)c(O)c(O)c12,normalized growth,"S. cerevisiae deletion strains, locus YJL187C, strain SWE1, stronger effect = lower value",0.975
same,normalized growth,"S. cerevisiae deletion strains, locus YJR043C, strain POL32, stronger effect = lower value",0.752 (active)
same,normalized growth,"S. cerevisiae deletion strains, locus YJR075W, strain HOC1, stronger effect = lower value",0.929
same,normalized growth,"S. cerevisiae deletion strains, locus YKL009W, strain mrt4, stronger effect = lower value",1.07
same,normalized growth,"S. cerevisiae deletion strains, locus YKL068W, stronger effect = lower value",1.01
same,normalized growth,"S. cerevisiae deletion strains, locus YKL085W, strain MDH1 (second series), stronger effect = lower value",1.02
same,normalized growth,"S. cerevisiae deletion strains, locus YKL085W, strain MDH1, stronger effect = lower value",1.02
same,normalized growth,"S. cerevisiae deletion strains, locus YKL160W, strain elf1, stronger effect = lower value",0.952
same,normalized growth,"S. cerevisiae deletion strains, locus YKL190W, strain CNB1, stronger effect = lower value",0.86 (active)
same,normalized growth,"S. cerevisiae deletion strains, locus YKR001C, strain vps1, stronger effect = lower value",0.987
same,normalized growth,"S. cerevisiae deletion strains, locus YKR026C, strain gcn3, stronger effect = lower value",0.995
same,normalized growth,"S. cerevisiae deletion strains, locus YKR091W, strain srl3, stronger effect = lower value",1.02
same,normalized growth,"S. cerevisiae deletion strains, locus YLL001W, strain dnm1, stronger effect = lower value",0.965
same,normalized growth,"S. cerevisiae deletion strains, locus YLL026W, stronger effect = lower value",1.01
same,normalized growth,"S. cerevisiae deletion strains, locus YLL041C, strain sdh2, stronger effect = lower value",1
same,normalized growth,"S. cerevisiae deletion strains, locus YLR027C, strain aat2, stronger effect = lower value",0.974
same,normalized growth,"S. cerevisiae deletion strains, locus YLR039C, strain RIC1, stronger effect = lower value",0.626 (active)
same,normalized growth,"S. cerevisiae deletion strains, locus YLR058C, strain SHM2, stronger effect = lower value",0.377 (active)
same,normalized growth,"S. cerevisiae deletion strains, locus YLR102C, strain apc9, stronger effect = lower value",1
same,normalized growth,"S. cerevisiae deletion strains, locus YLR221C, strain rsa3, stronger effect = lower value",0.981
same,normalized growth,"S. cerevisiae deletion strains, locus YLR258W, strain gsy2, stronger effect = lower value",0.988
same,normalized growth,"S. cerevisiae deletion strains, locus YLR262C, strain YPT6 (second series), stronger effect = lower value",0.889
same,normalized growth,"S. cerevisiae deletion strains, locus YLR262C, strain YPT6, stronger effect = lower value",0.758
same,normalized growth,"S. cerevisiae deletion strains, locus YLR268W, strain sec22, stronger effect = lower value",0.898
same,normalized growth,"S. cerevisiae deletion strains, locus YLR320W, strain mms22, stronger effect = lower value",0.941
same,normalized growth,"S. cerevisiae deletion strains, locus YLR330W, strain CHS5, stronger effect = lower value",0.93
same,normalized growth,"S. cerevisiae deletion strains, locus YLR342W, strain FKS1 (second series), stronger effect = lower value",0.648 (active)
same,normalized growth,"S. cerevisiae deletion strains, locus YLR342W, strain FKS1, stronger effect = lower value",0.954
same,normalized growth,"S. cerevisiae deletion strains, locus YLR357W, strain rsc2, stronger effect = lower value",0.753 (active)
same,normalized growth,"S. cerevisiae deletion strains, locus YLR370C, strain arc18, stronger effect = lower value",0.911
same,normalized growth,"S. cerevisiae deletion strains, locus YLR371W, strain rom2, stronger effect = lower value",0.885 (active)
same,normalized growth,"S. cerevisiae deletion strains, locus YLR384C, strain iki3, stronger effect = lower value",1
same,normalized growth,"S. cerevisiae deletion strains, locus YLR418C, strain cdc73, stronger effect = lower value",0.797 (active)
same,normalized growth,"S. cerevisiae deletion strains, locus YML016C, strain PPZ1, stronger effect = lower value",0.853 (active)
same,normalized growth,"S. cerevisiae deletion strains, locus YML032C, strain rad52, stronger effect = lower value",0.905 (active)
same,normalized growth,"S. cerevisiae deletion strains, locus YML120C, strain ndi1, stronger effect = lower value",0.747 (active)
same,normalized growth,"S. cerevisiae deletion strains, locus YML124C, strain tub3, stronger effect = lower value",0.99
same,normalized growth,"S. cerevisiae deletion strains, locus YMR058W, strain fet3, stronger effect = lower value",0.761 (active)
same,normalized growth,"S. cerevisiae deletion strains, locus YMR078C, strain ctf18, stronger effect = lower value",0.994
same,normalized growth,"S. cerevisiae deletion strains, locus YMR125W, strain sto1, stronger effect = lower value",1.06
same,normalized growth,"S. cerevisiae deletion strains, locus YMR129W, stronger effect = lower value",1.03
same,normalized growth,"S. cerevisiae deletion strains, locus YMR205C, strain PFK2, stronger effect = lower value",0.961
same,normalized growth,"S. cerevisiae deletion strains, locus YMR223W, strain ubp8, stronger effect = lower value",0.94
same,normalized growth,"S. cerevisiae deletion strains, locus YMR231W, strain pep5, stronger effect = lower value",0.821 (active)
same,normalized growth,"S. cerevisiae deletion strains, locus YMR307W, strain GAS1, stronger effect = lower value",0.638
same,normalized growth,"S. cerevisiae deletion strains, locus YNL067W, strain RPL9B, stronger effect = lower value",0.841 (active)
same,normalized growth,"S. cerevisiae deletion strains, locus YNL071W, strain lat1, stronger effect = lower value",1.01
same,normalized growth,"S. cerevisiae deletion strains, locus YNL153C, strain GIM3, stronger effect = lower value",0.582 (active)
same,normalized growth,"S. cerevisiae deletion strains, locus YNL209W, strain ssb2, stronger effect = lower value",0.804 (active)
same,normalized growth,"S. cerevisiae deletion strains, locus YNL233W, strain BNI4, stronger effect = lower value",0.876
same,normalized growth,"S. cerevisiae deletion strains, locus YNL248C, strain rpa49, stronger effect = lower value",0.935
same,normalized growth,"S. cerevisiae deletion strains, locus YNL250W, strain rad50, stronger effect = lower value",0.998
same,normalized growth,"S. cerevisiae deletion strains, locus YNL271C, strain bni1, stronger effect = lower value",0.986
same,normalized growth,"S. cerevisiae deletion strains, locus YNL298W, strain CLA4, stronger effect = lower value",0.974
same,normalized growth,"S. cerevisiae deletion strains, locus YNL307C, strain MCK1, stronger effect = lower value",0.986
same,normalized growth,"S. cerevisiae deletion strains, locus YNL322C, strain KRE1 (second series), stronger effect = lower value",1.01
same,normalized growth,"S. cerevisiae deletion strains, locus YNR049C, strain mso1, stronger effect = lower value",1.01
same,normalized growth,"S. cerevisiae deletion strains, locus YNR052C, strain pop2, stronger effect = lower value",0.695 (active)
same,normalized growth,"S. cerevisiae deletion strains, locus YOL012C, strain htz1",0.414
same,normalized growth,"S. cerevisiae deletion strains, locus YOL147C, strain pex11, stronger effect = lower value",0.865 (active)
same,normalized growth,"S. cerevisiae deletion strains, locus YOR001W, strain rrp6, stronger effect = lower value",0.949
same,normalized growth,"S. cerevisiae deletion strains, locus YOR061W, strain CKA2, stronger effect = lower value",0.87 (active)
same,normalized growth,"S. cerevisiae deletion strains, locus YOR069W, strain VPS5, stronger effect = lower value",0.926 (active)
same,normalized growth,"S. cerevisiae deletion strains, locus YOR070C, strain gyp1, stronger effect = lower value",0.978
same,normalized growth,"S. cerevisiae deletion strains, locus YOR080W, strain dia2, stronger effect = lower value",0.975
same,normalized growth,"S. cerevisiae deletion strains, locus YOR083W, strain WHI5, stronger effect = lower value",0.903
same,normalized growth,"S. cerevisiae deletion strains, locus YOR106W, strain vam3, stronger effect = lower value",0.686 (active)
same,normalized growth,"S. cerevisiae deletion strains, locus YOR136W, strain idh2, stronger effect = lower value",0.987
same,normalized growth,"S. cerevisiae deletion strains, locus YOR144C, strain elg1, stronger effect = lower value",0.915 (active)
same,normalized growth,"S. cerevisiae deletion strains, locus YOR184W, strain ser1, stronger effect = lower value",0.88
same,normalized growth,"S. cerevisiae deletion strains, locus YOR265W, strain rbl2, stronger effect = lower value",1
same,normalized growth,"S. cerevisiae deletion strains, locus YOR270C, strain vph1, stronger effect = lower value",0.572 (active)
same,normalized growth,"S. cerevisiae deletion strains, locus YOR290C, strain snf2, stronger effect = lower value",0.344 (active)
same,normalized growth,"S. cerevisiae deletion strains, locus YOR316C, strain cot1, stronger effect = lower value",1
same,normalized growth,"S. cerevisiae deletion strains, locus YPL051W, strain arl3, stronger effect = lower value",0.817 (active)
same,normalized growth,"S. cerevisiae deletion strains, locus YPL055C, strain LGE1, stronger effect = lower value",0.783
same,normalized growth,"S. cerevisiae deletion strains, locus YPL078C, strain atp4, stronger effect = lower value",0.856 (active)
same,normalized growth,"S. cerevisiae deletion strains, locus YPL106C, strain sse1, stronger effect = lower value",0.91
same,normalized growth,"S. cerevisiae deletion strains, locus YPL240C, strain hsp82, stronger effect = lower value",0.988
same,normalized growth,"S. cerevisiae deletion strains, locus YPL241C, strain CIN2, stronger effect = lower value",0.948
same,normalized growth,"S. cerevisiae deletion strains, locus YPR119W, strain clb2, stronger effect = lower value",1.02
same,normalized growth,"S. cerevisiae deletion strains, locus YPR141C, strain kar3, stronger effect = lower value",1
same,normalized growth,"S. cerevisiae deletion strains, locus YPR163C, strain tif3, stronger effect = lower value",0.998
same,normalized growth,"S. cerevisiae deletion strains, locus YPR167C, strain met16, stronger effect = lower value",1.01
same,normalized growth,"S. cerevisiae deletion strains, strain wtn01, stronger effect = lower value",0.934
same,normalized growth,"S. cerevisiae strains, strain wild type, stronger effect = lower value",0.78 (active)
